Assay results taken from publication PMC4336329 (PLoS ONE, 2015).
In all, about 310,000 compounds went through this assay and about 14,000 (4.5%) showed an effect of 50% or more. The effect is printed as a negative number. The list comes from a sample in which strong results are over-represented; it also holds similar structures and randomly drawn compounds.

Target: human ether-à-go-go-related gene (hERG) potassium channel (human, UniProt Q12809)
Test: primary screen, population patch clamp on CHO cells stably expressing hERG; higher = less effect of the substance
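Note: peak tail current of the secondary pulse compared with the same well before compound.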

Chain of human ether-à-go-go-related gene (hERG) potassium channel (Q12809 whole entry, looked up): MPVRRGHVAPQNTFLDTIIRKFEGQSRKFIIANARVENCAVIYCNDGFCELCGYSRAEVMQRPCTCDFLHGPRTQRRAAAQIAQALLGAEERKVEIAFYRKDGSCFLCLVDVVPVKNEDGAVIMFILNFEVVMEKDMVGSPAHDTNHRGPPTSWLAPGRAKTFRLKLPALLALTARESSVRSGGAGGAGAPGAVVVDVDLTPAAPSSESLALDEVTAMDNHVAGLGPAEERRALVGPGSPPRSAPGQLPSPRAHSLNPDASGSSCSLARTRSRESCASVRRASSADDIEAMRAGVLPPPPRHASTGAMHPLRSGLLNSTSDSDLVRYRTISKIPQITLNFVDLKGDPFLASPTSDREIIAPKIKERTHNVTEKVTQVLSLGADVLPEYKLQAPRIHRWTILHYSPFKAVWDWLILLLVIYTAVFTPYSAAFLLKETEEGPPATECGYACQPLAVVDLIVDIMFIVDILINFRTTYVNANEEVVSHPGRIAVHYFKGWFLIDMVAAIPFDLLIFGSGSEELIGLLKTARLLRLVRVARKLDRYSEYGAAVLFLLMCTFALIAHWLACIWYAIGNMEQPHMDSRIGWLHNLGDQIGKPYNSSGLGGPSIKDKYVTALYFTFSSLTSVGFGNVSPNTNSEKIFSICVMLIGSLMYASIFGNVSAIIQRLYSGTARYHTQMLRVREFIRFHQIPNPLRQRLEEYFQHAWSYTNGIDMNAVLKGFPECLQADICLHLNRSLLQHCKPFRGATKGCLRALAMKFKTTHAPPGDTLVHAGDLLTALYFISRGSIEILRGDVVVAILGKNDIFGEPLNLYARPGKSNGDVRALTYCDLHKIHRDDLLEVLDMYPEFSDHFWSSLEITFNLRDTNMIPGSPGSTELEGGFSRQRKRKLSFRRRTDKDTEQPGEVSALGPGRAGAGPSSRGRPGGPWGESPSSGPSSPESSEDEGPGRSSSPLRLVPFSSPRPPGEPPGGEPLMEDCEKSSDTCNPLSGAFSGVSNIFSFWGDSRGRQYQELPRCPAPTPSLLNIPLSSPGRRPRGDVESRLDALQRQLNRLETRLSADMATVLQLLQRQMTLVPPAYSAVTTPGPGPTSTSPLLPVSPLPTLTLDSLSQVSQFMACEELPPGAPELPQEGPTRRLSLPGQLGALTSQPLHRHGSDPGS

| Compound | hERG current change (%, negative = inhibition) at 10uM [%] |
| --- | --- |
| Nc1c(N(C(=O)Nc2ccc(Cl)c(Cl)c2)C2CCCC2)c(=O)[nH]c(=O)n1Cc1ccccc1 | 24.7 |
| COc1ccc(Cl)cc1NC(=O)COC(=O)C1CC1 | -0.403 |
| O=C(NCCC1=CCCCC1)c1ccc(Br)o1 | -4.78 |
| COc1cccc(N2CCN(Cc3nc(N)nc(Nc4ccccc4)n3)CC2)c1 | -68 |
| Cn1cc(Br)c(C(=O)Nc2sc3c(c2C(N)=O)CCC3)n1 | 18.4 |
| Cc1ccc(C2(CCNCc3ccco3)CCOC(C(C)C)C2)cc1 (stereo not drawn) | -35.6 |
| Cc1cccc(-c2nc(CS(=O)CC(=O)NC3CCCCC3)c(C)o2)c1 (stereo not drawn) | -3.93 |
| Cc1ccc(CNC(=O)c2oc3ccc(S(=O)(=O)N4CCC5(CC4)OCCO5)cc3c2C)cc1 | -3.35 |
| CCC(=O)C(C#N)(c1ccc(OC)c(OC)c1)C(C)C (stereo not drawn) | -7.65 |
| COc1ccc(C(=O)NCCN2CCN(C(=O)c3ccc(OC)c(OC)c3)CC2)cc1OC | 14.5 |
| COc1ccc(OCC(O)Cn2c(Br)nc3c2c(=O)[nH]c(=O)n3C)cc1 (stereo not drawn) | -12.6 |
| CCOC(=O)N1CCN(CC(O)COc2ccccc2[N+](=O)[O-])CC1.Cl (stereo not drawn) | -0.882 |
| Cc1cccc(Nc2nc(N)nc(CN3CCN(c4ccc(F)cc4)CC3)n2)c1 | -73.3 |
| CN(C)CCCNC(=S)Nc1ccc(Br)cc1 | -11.6 |
| CSc1ccccc1C(=O)NCC1CCCO1 (stereo not drawn) | -11.8 |
| O=C(Nc1ccccc1N1CCCC1)c1cc(Cl)ccc1Cl | -2.72 |
| Cc1ccc(/C=C2\C(=N)N3N=C(CC(=O)N4CCOCC4)SC3=NC2=O)o1 | 12.2 |
| CCN(CC(=O)NCc1cccs1)C(=O)c1ccc([N+](=O)[O-])o1 | -33.8 |
| O=c1oc2ccccc2c(N2CCCC2)c1CN1CCCC1 | 13 |
| O=C(c1ccccc1)C(Nc1ccccn1)c1ccccc1 (stereo not drawn) | 1.36 |
| O=C(C1CC(=O)N(c2ccc(Cl)cc2)C1)N1CCOCC1 (stereo not drawn) | -0.293 |
| CC(=O)N1CCN(c2ccccc2NC(=O)c2cccc3c(Cl)cccc23)CC1 | -19.2 |

| Compound | hERG current change (%, negative = inhibition) at 10uM [%] |
| --- | --- |
| O=C(NCc1cccs1)Nc1ccc(Cl)cc1 | -21.2 |
| O=C(c1cc[n+]([O-])cc1)N1CCCC(N2CCN(c3cccc(C(F)(F)F)c3)CC2)C1 (stereo not drawn) | -6.27 |
| Cc1sc2ncn(CC(=O)NCC(=O)N3CCC4(CC3)OCCO4)c(=O)c2c1C | -4.54 |
| Cc1ccccc1-n1ncc2c1CC(C)(C)CC2NC(=O)c1cn[nH]c1C (stereo not drawn) | -6.22 |
| O=C(Nc1cccnc1Cl)c1cc(-c2ccccc2O)on1 | -5.16 |
| Cc1ccc(C(=O)NCC(=O)NC2CCC(C)CC2)s1 (stereo not drawn) | 2.47 |
| Cc1ccc(C)c(S(=O)(=O)N2CCN(C(=O)c3ccc(-n4cncn4)c([N+](=O)[O-])c3)CC2)c1 | -72.1 |
| O=C1c2ccccc2C(=O)C12OC2c1ccc(Cl)cc1Cl (stereo not drawn) | 4.07 |
| COCCOC(=O)c1c(N)n(Cc2ccccc2)c2nc3ccccc3nc12 | -36.5 |
| Fc1ccc(-c2nnc(Cc3ccc(Cl)cc3)o2)cc1 | -16.7 |
| CCn1c(=S)sc2c(=O)n(CC(=O)NCCCc3ccccc3)c(C)nc21 | 18.8 |
| O=C(CCC(=O)N1CCOc2ccc(Cl)cc21)NCc1ccccc1 | -21.7 |
| CC12CCC(C(=O)NCc3ccco3)(OC1=O)C2(C)C (stereo not drawn) | 2.02 |
| O=C(c1ccc(NC2=NC3CS(=O)(=O)CC3S2)cc1)N1CCN(c2ccc(F)cc2)CC1 (stereo not drawn) | 6.4 |
| CCOC(=O)N1CCC(Nc2c(OCC)c(=O)c2=O)CC1 | 3.96 |
| CC(C)=CCCC(C)CN1CCC(n2nccc2NC(=O)c2ccccc2)CC1 (stereo not drawn) | -69.6 |
| CCC1(C)Cc2ccccc2-c2c1c(=O)n(-c1ccc(C)cc1)c1nnnn21 (stereo not drawn) | 2.8 |
| Cc1cnc(C(=O)NC2CC(C)(C)Cc3c2cnn3-c2cccc(F)c2)cn1 (stereo not drawn) | -33.5 |
| CCOc1cccc(OCCCCN2CCCCC2)c1 | -38.1 |
| Cc1ccc(C)c(S(=O)(=O)N2CCCOC2CNC(=O)C(=O)NCc2ccco2)c1 (stereo not drawn) | 11.6 |
| CCc1ccc(CNC(=O)C2CCC(=O)N(CCc3ccc(Cl)cc3)C2)nc1 (stereo not drawn) | -67 |
| CCN(CC)CCn1c2c(c(SCC(=O)Nc3cccc4ccccc34)nc1=O)CCC2 | -62.7 |

| Compound | hERG current change (%, negative = inhibition) at 10uM [%] |
| --- | --- |
| CCCC(=O)NCc1cc(-c2nn(C)c(=O)c3ccccc23)ccc1OC | 7.01 |
| Cc1ccccc1OCC(O)CN1CCN(CC(O)COc2ccccc2C)C(C)C1.O=C(O)C(=O)O (stereo not drawn) | -70.8 |
| CC(C)C(=O)NC(=S)/C=C1/N(C)c2ccccc2C1(C)C | -1.42 |
| Cl.NC(N)=NC(N)=Nc1cccc(Cl)c1 | -2.14 |
| CCOc1ccc2[nH]c3c(NCCCOC)ncnc3c2c1 | -10 |
| COC(=O)c1cc2c(=O)n3ccccc3nc2n(Cc2cccnc2)c1=N | -64 |
| CN1/C(=C\C=Nc2ccc3ccccc3c2)C(C)(C)c2ccccc21 | -74.8 |
| COC(=O)c1cccc(Nc2nc(-c3ccncc3)nc3ccccc23)c1 | 28.5 |
| COC(=O)c1ccccc1NC(=O)c1ccc(COc2cccc3ccccc23)o1 | 0.342 |
| CCOc1ncccc1C(=O)OCC(=O)Nc1ccc(C)c(S(=O)(=O)N2CCOCC2)c1 | -27 |
| COc1ccc(Br)cc1C1Nc2cccc3cccc(c23)N1 | 20.2 |
| CCn1cc(CN2CCN(Cc3ccccc3)C(CCO)C2)c2ccccc21 (stereo not drawn) | -32 |
| CCCCN(CCCC)CC(O)COc1ccc(Br)cc1 (stereo not drawn) | -74.4 |
| COc1ccc(-c2cnnc(N/N=C/c3ccc(OC)c(OC)c3)n2)cc1 | -35.7 |
| Cc1c(C(=O)N/N=C/c2ccc(-c3ccccc3[N+](=O)[O-])o2)sc(N)c1C#N | 12.1 |
| Cc1ccc(N(Cc2ccccc2)C(=O)c2cc(S(=O)(=O)N3CCOCC3)ccc2N2CCCC2)cc1 | 5.59 |
| CCn1ncc(CN2CCN(Cc3cccc(OC)c3)C(CCO)C2)c1C (stereo not drawn) | 7.07 |
| CN(Cc1ccccc1)C(=S)NC(=O)c1cccs1 | 8.32 |
| COc1ccccc1OCC(=O)NNC(=O)C1CCN(c2ncnc3sc(C)c(C)c23)CC1 | 10.5 |
| COc1ccc(-n2nc3c(c2NC(=O)COc2ccccc2)CS(=O)C3)cc1 (stereo not drawn) | -28.2 |
| CC1(C)CC(=O)C(=Cc2cn(-c3ccccc3)nc2-c2ccccc2)C(=O)C1 | -24.1 |
| CSc1nc(N2CCOCC2)cc(N2CCOCC2)n1 | 7.09 |

| Compound | hERG current change (%, negative = inhibition) at 10uM [%] |
| --- | --- |
| CC(C)CCN1CCN(C2CCN(c3ccccc3)CC2)CC1CCO (stereo not drawn) | -60.9 |
| COc1ccc(-c2cc(=Nc3ccc(C)cc3)c3ccccc3o2)cc1 | 5.87 |
| CCOc1cc(-c2nccc3cc(OC)c(OC)cc23)cc(OCC)c1OCC | -46.8 |
| O=C(NCCc1ccc(Cl)cc1)C1CC(=O)N(CCc2ccccc2)C1 (stereo not drawn) | -62 |
| CC1(C)CC(=O)c2cc(OCC(=O)NCCN3CCCc4ccccc43)ccc2O1 | -47.5 |
| CN(C(=O)Cn1nnc(-c2ccc(F)cc2)n1)C1CCS(=O)(=O)C1 (stereo not drawn) | -2.38 |
| CC(C)(C)NC(=O)N1CCC(CO)(Cc2ccccc2Cl)CC1 | -4.82 |
| CCOc1ccc(NC(=O)N2C[C@H]3C[C@@H](C2)c2cccc(=O)n2C3)cc1 | 8.54 |
| O=C(Cc1ccccc1)NC(=S)Nc1ccc(OC(F)F)cc1 | -2.31 |
| COP(=O)(OC)C(Nc1ccccn1)c1ccccc1 (stereo not drawn) | 26.6 |
| Cc1cc(NC(=O)COC(=O)C2CCCN2C(=O)c2cccs2)no1 (stereo not drawn) | -4.36 |
| COc1ccc(CNC(=S)Nc2ccc3nc(N4CCOCC4)cc(C)c3c2)cc1 | -24 |
| O=C(Nc1cc(C(=O)N2CCOCC2)ccc1N1CCCC1)c1cccs1 | -75.9 |
| C=CCc1ccc(OCC(O)CN2CCCCC2)c(OC)c1 (stereo not drawn) | -54.8 |
| CCN1C(=O)c2ccccc2Sc2ccc(C(=O)NCCCN(CC(C)C)CC(C)C)cc21 | -64.3 |
| O=C(CSc1ccccc1)NCC1(N2CCCCC2)CCCCC1 | -0.798 |
| Nc1c(-c2cccc(Cl)c2)cnc2c(-c3ccccc3)cnn12 | 13.9 |
| Cc1cc(NC(=O)CCC(=O)N(Cc2ccccc2)C2(C(=O)NC3CCCCC3)CCCC2)no1 | 21.1 |
| CCCn1c(=O)c2c(nc3n2CCCN3CCc2ccc(OC)c(OC)c2)n(C)c1=O | -23.7 |
| COc1cc(-c2noc(C)c2-c2ccc3[nH]ccc3c2)cc(OC)c1OC | 8.02 |
| CC(C)CN1CCC(=O)N([C@H](CO)c2ccccc2)CC1 | 9.33 |
